Assay results: PubChem BioAssay AID1159580 (chemical genetic matrix, 2015)
“And” between values parts separate entries of the source, which are not always exact repeats. Equal values may be shown once. Hit rate of the full screen: of about 5,500 compounds, about 2,000 (36%) were called active. About 18% were inconclusive and are not listed. No stated cut-off is given here; in the data, active means normalized growth mostly below about 0.91 (no sharp cut-off); inconclusive means no clear call, values can overlap the other calls; inactive means mostly above about 0.92. The list shows a part of the results.

Test: chemical genetic growth profiling, strain panel (AID 1159580);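 further: tested at 20 µM; growth read once vehicle control cultures reached saturation at 30 °C; 1 = growth at the plate median or of vehicle wells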
Settings: growth OD

Measured: normalized growth

CC(C)(C)NCC(O)c1cc(O)cc(O)c1 (stereo not drawn)
inactive: S. cerevisiae deletion strains, locus YKL009W, strain mrt4, stronger effect = lower value 0.961 | S. cerevisiae deletion strains, locus YKL068W, stronger effect = lower value 0.975 | S. cerevisiae deletion strains, locus YKL085W, strain MDH1 (second series), stronger effect = lower value 0.967 | S. cerevisiae deletion strains, locus YKL085W, strain MDH1, stronger effect = lower value 0.967 | S. cerevisiae deletion strains, locus YKL160W, strain elf1, stronger effect = lower value 0.934 | S. cerevisiae deletion strains, locus YKL190W, strain CNB1, stronger effect = lower value 0.994 | S. cerevisiae deletion strains, locus YKR001C, strain vps1, stronger effect = lower value 0.994 | S. cerevisiae deletion strains, locus YKR026C, strain gcn3, stronger effect = lower value 0.983 | S. cerevisiae deletion strains, locus YKR091W, strain srl3, stronger effect = lower value 0.978 | S. cerevisiae deletion strains, locus YLL001W, strain dnm1, stronger effect = lower value 1 | S. cerevisiae deletion strains, locus YLL026W, stronger effect = lower value 0.984 | S. cerevisiae deletion strains, locus YLL041C, strain sdh2, stronger effect = lower value 0.993 | S. cerevisiae deletion strains, locus YLR027C, strain aat2, stronger effect = lower value 0.987 | S. cerevisiae deletion strains, locus YLR039C, strain RIC1, stronger effect = lower value 0.978 | S. cerevisiae deletion strains, locus YLR058C, strain SHM2, stronger effect = lower value 0.987 | S. cerevisiae deletion strains, locus YLR102C, strain apc9, stronger effect = lower value 0.982 | S. cerevisiae deletion strains, locus YLR113W, strain HOG1, stronger effect = lower value 0.981 | S. cerevisiae deletion strains, locus YLR221C, strain rsa3, stronger effect = lower value 1.01 | S. cerevisiae deletion strains, locus YLR258W, strain gsy2, stronger effect = lower value 0.993 | S. cerevisiae deletion strains, locus YLR262C, strain YPT6 (second series), stronger effect = lower value 1 | S. cerevisiae deletion strains, locus YLR262C, strain YPT6, stronger effect = lower value 0.979 | S. cerevisiae deletion strains, locus YLR268W, strain sec22, stronger effect = lower value 0.951 | S. cerevisiae deletion strains, locus YLR320W, strain mms22, stronger effect = lower value 0.981 | S. cerevisiae deletion strains, locus YLR330W, strain CHS5, stronger effect = lower value 0.976 | S. cerevisiae deletion strains, locus YLR342W, strain FKS1 (second series), stronger effect = lower value 0.99 | S. cerevisiae deletion strains, locus YLR342W, strain FKS1, stronger effect = lower value 0.991 | S. cerevisiae deletion strains, locus YLR357W, strain rsc2, stronger effect = lower value 0.967 | S. cerevisiae deletion strains, locus YLR370C, strain arc18, stronger effect = lower value 0.975 | S. cerevisiae deletion strains, locus YLR371W, strain rom2, stronger effect = lower value 0.964 | S. cerevisiae deletion strains, locus YLR384C, strain iki3, stronger effect = lower value 0.988 | S. cerevisiae deletion strains, locus YLR418C, strain cdc73, stronger effect = lower value 0.996 | S. cerevisiae deletion strains, locus YML016C, strain PPZ1, stronger effect = lower value 0.992 | S. cerevisiae deletion strains, locus YML032C, strain rad52, stronger effect = lower value 0.99 | S. cerevisiae deletion strains, locus YML120C, strain ndi1, stronger effect = lower value 0.967 | S. cerevisiae deletion strains, locus YML124C, strain tub3, stronger effect = lower value 0.983 | S. cerevisiae deletion strains, locus YMR058W, strain fet3, stronger effect = lower value 1 | S. cerevisiae deletion strains, locus YMR078C, strain ctf18, stronger effect = lower value 0.976 | S. cerevisiae deletion strains, locus YMR125W, strain sto1, stronger effect = lower value 0.959 | S. cerevisiae deletion strains, locus YMR129W, stronger effect = lower value 0.969 | S. cerevisiae deletion strains, locus YMR205C, strain PFK2, stronger effect = lower value 0.984 | S. cerevisiae deletion strains, locus YMR223W, strain ubp8, stronger effect = lower value 1.02 | S. cerevisiae deletion strains, locus YMR231W, strain pep5, stronger effect = lower value 0.98 | S. cerevisiae deletion strains, locus YMR263W, strain SAP30, stronger effect = lower value 0.984 | S. cerevisiae deletion strains, locus YMR307W, strain GAS1, stronger effect = lower value 1.04 and 0.986 | S. cerevisiae deletion strains, locus YNL067W, strain RPL9B, stronger effect = lower value 0.985 | S. cerevisiae deletion strains, locus YNL071W, strain lat1, stronger effect = lower value 0.995 | S. cerevisiae deletion strains, locus YNL128W, strain TEP1, stronger effect = lower value 1.01 | S. cerevisiae deletion strains, locus YNL175C, strain NOP13, stronger effect = lower value 0.995 | S. cerevisiae deletion strains, locus YNL183C, strain NPR1, stronger effect = lower value 0.943 | S. cerevisiae deletion strains, locus YNL197C, strain WHI3, stronger effect = lower value 1 | S. cerevisiae deletion strains, locus YNL209W, strain ssb2, stronger effect = lower value 0.989 | S. cerevisiae deletion strains, locus YNL224C, strain SQS1, stronger effect = lower value 1.01 | S. cerevisiae deletion strains, locus YNL233W, strain BNI4, stronger effect = lower value 0.993 | S. cerevisiae deletion strains, locus YNL248C, strain rpa49, stronger effect = lower value 0.923 | S. cerevisiae deletion strains, locus YNL271C, strain bni1, stronger effect = lower value 0.985 | S. cerevisiae deletion strains, locus YNL298W, strain CLA4, stronger effect = lower value 0.979 | S. cerevisiae deletion strains, locus YNL307C, strain MCK1, stronger effect = lower value 0.975 | S. cerevisiae deletion strains, locus YNL322C, strain KRE1 (second series), stronger effect = lower value 0.953 | S. cerevisiae deletion strains, locus YNL322C, strain KRE1, stronger effect = lower value 0.979 | S. cerevisiae deletion strains, locus YNR049C, strain mso1, stronger effect = lower value 0.983 | S. cerevisiae deletion strains, locus YNR052C, strain pop2, stronger effect = lower value 0.983 | S. cerevisiae deletion strains, locus YOL006C, strain TOP1, stronger effect = lower value 1.06 | S. cerevisiae deletion strains, locus YOL012C, strain htz1 0.966 | S. cerevisiae deletion strains, locus YOL147C, strain pex11, stronger effect = lower value 0.969 | S. cerevisiae deletion strains, locus YOR001W, strain rrp6, stronger effect = lower value 1.01 | S. cerevisiae deletion strains, locus YOR061W, strain CKA2, stronger effect = lower value 1 | S. cerevisiae deletion strains, locus YOR069W, strain VPS5, stronger effect = lower value 0.986 | S. cerevisiae deletion strains, locus YOR070C, strain gyp1, stronger effect = lower value 0.986 | S. cerevisiae deletion strains, locus YOR080W, strain dia2, stronger effect = lower value 0.996 | S. cerevisiae deletion strains, locus YOR083W, strain WHI5 (second series), stronger effect = lower value 0.987 | S. cerevisiae deletion strains, locus YOR083W, strain WHI5, stronger effect = lower value 0.908 | S. cerevisiae deletion strains, locus YOR106W, strain vam3, stronger effect = lower value 0.933 | S. cerevisiae deletion strains, locus YOR136W, strain idh2, stronger effect = lower value 0.992 | S. cerevisiae deletion strains, locus YOR144C, strain elg1, stronger effect = lower value 0.989 | S. cerevisiae deletion strains, locus YOR184W, strain ser1, stronger effect = lower value 0.991 | S. cerevisiae deletion strains, locus YOR231W, strain MKK1, stronger effect = lower value 1.01 | S. cerevisiae deletion strains, locus YOR265W, strain rbl2, stronger effect = lower value 0.992 | S. cerevisiae deletion strains, locus YOR270C, strain vph1, stronger effect = lower value 0.932 | S. cerevisiae deletion strains, locus YOR290C, strain snf2, stronger effect = lower value 0.967 | S. cerevisiae deletion strains, locus YOR316C, strain cot1, stronger effect = lower value 0.982 | S. cerevisiae deletion strains, locus YPL051W, strain arl3, stronger effect = lower value 0.968 | S. cerevisiae deletion strains, locus YPL055C, strain LGE1, stronger effect = lower value 1.01 and 0.983 | S. cerevisiae deletion strains, locus YPL078C, strain atp4, stronger effect = lower value 0.944 | S. cerevisiae deletion strains, locus YPL106C, strain sse1, stronger effect = lower value 0.97 | S. cerevisiae deletion strains, locus YPL240C, strain hsp82, stronger effect = lower value 1.01 | S. cerevisiae deletion strains, locus YPL241C, strain CIN2, stronger effect = lower value 0.987 | S. cerevisiae deletion strains, locus YPL256C, strain CLN2, stronger effect = lower value 0.959 | S. cerevisiae deletion strains, locus YPR119W, strain clb2, stronger effect = lower value 0.975 | S. cerevisiae deletion strains, locus YPR141C, strain kar3, stronger effect = lower value 0.976 | S. cerevisiae deletion strains, locus YPR163C, strain tif3, stronger effect = lower value 0.978 | S. cerevisiae deletion strains, locus YPR167C, strain met16, stronger effect = lower value 0.974 | S. cerevisiae deletion strains, strain wtn01, stronger effect = lower value 0.99 | S. cerevisiae strains, strain wild type, stronger effect = lower value 0.993
